Source: PubChem BioAssay AID1835 (Johns Hopkins Ion Channel Center, 2009)
About 750 (31%) of roughly 2,400 compounds were called active. The list shows a part of the results. Unmarked numbers belong to inactive results.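 How the source made its calls: active means median signal gain over dofetilide-blocked control wells reaching their mean plus 3 SD, so readout 1 at least 0; inactive means the rest.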

biological target: Voltage-gated inwardly rectifying potassium channel KCNH2 (Homo sapiens) (UniProt Q12809); assay: hERG protection against dofetilide inhibition, confirmation, cell-based, thallium flux, duplicate retest, dofetilide IC70 (AID 1835); settings: hERG cell line, FluxOR thallium flux, dofetilide-blocked; at 10 µM; hits give high values
Sequence (Q12809 whole entry, looked up): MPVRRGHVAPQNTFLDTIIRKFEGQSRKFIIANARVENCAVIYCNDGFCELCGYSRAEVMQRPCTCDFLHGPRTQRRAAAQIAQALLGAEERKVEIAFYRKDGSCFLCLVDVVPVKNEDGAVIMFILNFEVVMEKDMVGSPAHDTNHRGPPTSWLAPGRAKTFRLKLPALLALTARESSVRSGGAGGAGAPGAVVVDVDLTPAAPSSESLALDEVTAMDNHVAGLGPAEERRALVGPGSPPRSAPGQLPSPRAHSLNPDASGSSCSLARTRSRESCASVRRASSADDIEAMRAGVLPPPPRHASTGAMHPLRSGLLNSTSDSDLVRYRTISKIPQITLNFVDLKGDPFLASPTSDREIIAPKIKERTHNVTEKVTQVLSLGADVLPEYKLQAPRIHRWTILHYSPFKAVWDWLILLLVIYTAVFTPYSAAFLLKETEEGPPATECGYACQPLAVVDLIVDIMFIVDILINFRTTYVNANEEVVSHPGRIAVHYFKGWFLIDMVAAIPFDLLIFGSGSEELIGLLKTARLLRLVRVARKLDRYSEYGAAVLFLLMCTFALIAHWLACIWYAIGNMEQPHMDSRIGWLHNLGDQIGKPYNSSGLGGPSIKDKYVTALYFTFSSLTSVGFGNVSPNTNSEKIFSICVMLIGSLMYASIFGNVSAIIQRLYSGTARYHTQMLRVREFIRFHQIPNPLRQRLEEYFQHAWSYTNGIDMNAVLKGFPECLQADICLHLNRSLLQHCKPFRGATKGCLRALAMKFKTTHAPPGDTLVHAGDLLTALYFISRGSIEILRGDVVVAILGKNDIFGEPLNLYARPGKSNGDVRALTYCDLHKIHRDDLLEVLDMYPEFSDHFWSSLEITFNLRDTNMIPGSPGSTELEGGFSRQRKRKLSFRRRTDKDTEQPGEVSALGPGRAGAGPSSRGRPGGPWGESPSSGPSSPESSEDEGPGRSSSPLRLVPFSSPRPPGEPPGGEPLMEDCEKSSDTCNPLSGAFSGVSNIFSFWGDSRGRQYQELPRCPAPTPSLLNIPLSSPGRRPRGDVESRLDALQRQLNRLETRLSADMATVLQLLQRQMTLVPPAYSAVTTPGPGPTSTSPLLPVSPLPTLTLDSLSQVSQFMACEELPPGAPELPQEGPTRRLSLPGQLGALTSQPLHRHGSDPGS

Structure (SMILES)	activity increase over dofetilide control, less the hit threshold
CC(=O)n1nc(-c2ccncc2)nc1SCC(=O)Nc1cccc(Cl)c1	-10%
CN(C)c1ccc(N=Nc2ccc(C(=O)O)cc2)cc1	-4%
CCCCCCC1CCC(C(=O)N2CCOCC2)CC1 (stereo not drawn)	-5%
S=C(NCc1ccccc1)NCc1ccccc1Cl	-9%
CCCOc1ccc(CN(CCC#N)C(=S)NC(=O)c2ccccc2)cc1	9% (active)
O=C(CN1C(=O)NC(Cc2ccccc2)C1=O)Nc1ccccc1OC(F)F (stereo not drawn)	-10%
Clc1cccc(-c2ccc(C=Nc3ccc(N4CCOCC4)cc3)o2)c1Cl	-12%
Cc1ccc(NC(=S)NC(=O)c2ccc(-c3ccccc3)cc2)cc1	-2%
CCC1SC2=NC(C)=C(C(=O)OC)C(c3ccc(C(=O)OC)cc3)N2C1=O (stereo not drawn)	-1%
O=C(Nc1ccc(Cl)cc1)Nn1cnnc1	-14%
NC(=O)c1nn2c(C(F)(F)F)cc(-c3ccccc3)nc2c1Br	-8%
CCCOc1ccc(C(=O)NNC(=S)NC(=O)c2ccco2)cc1	-41%
Cc1nc2scc(C)n2c(=O)c1S(=O)(=O)Nc1ccc(N2CCOCC2)cc1	-7%
O=c1c2cc(Br)ccc2nc(-c2ccc(Cl)cc2)n1O	101% (active)
Cc1oc(/N=C/c2ccc(F)cc2)c(C#N)c1C	-20%
O=c1c2cc(Br)ccc2nc(-c2cccc(Cl)c2)n1O	102% (active)
O=C1OC(/C=C/c2ccccc2)=NC/1=C/c1ccco1	-15%
COc1cc2c(cc1OC)C(c1ccc([N+](=O)[O-])cc1)N(C(C)=O)CC2 (stereo not drawn)	-36%
CCn1cc(C(=O)NCCN(C)C)c(=O)c2cc(F)c(N3CCN(C)CC3)cc21	-17%
O=C(NC(=S)N1CCN(Cc2ccc3c(c2)OCO3)CC1)c1cccc(Br)c1	48% (active)
Cc1cccc(N2CCN(C(=O)C3CCN(S(=O)(=O)c4cccnc4)CC3)CC2)c1C	-8%
CCCCOC(=S)NC(=O)c1sc2ccccc2c1Cl	86% (active)
Oc1ccc(Cl)cc1C1=NNC(c2cccs2)C1 (stereo not drawn)	10% (active)

Structure (SMILES)	activity increase over dofetilide control, less the hit threshold
COc1ccc(Cl)cc1C(=O)NNC(=S)NC(=O)/C=C/c1ccco1	-4%
Cc1c(OC(C(=O)O)c2ccccc2)ccc2c(-c3ccccc3)cc(=O)oc12 (stereo not drawn)	-3%
O=C(NC(=S)Nc1ccccc1N1CCCCC1)c1cccs1	11% (active)
S=c1[nH]c2ccccc2n2cccc12	-4%
S=c1[nH]nc(-c2n[nH]c3c2CCC3)n1/N=C/C=C/c1ccccc1	-27%
N#C/C(=N\Nc1ccccc1F)c1nc(-c2ccccc2)cs1	-14%
c1ccc(Oc2cccc(OCCn3cncn3)c2)cc1	-4%
CC1=C(C)CS(=O)N(c2ccc(S(N)(=O)=O)cc2)C1 (stereo not drawn)	-3%
CCSc1nc2c(c(=O)[nH]1)C(c1ccc(C)cc1)C1=C(CCCC1=O)N2 (stereo not drawn)	-7%
CC(C)C(=O)Nc1cccc(C(=O)Nc2ccccc2C(=O)O)c1	-7%
S=c1[nH]c2ccc(Cl)cc2s1	91% (active)
O=C(COc1ccc(Cl)cc1Cl)NC(=S)N1CCCc2ccccc21	21% (active)
Cc1ccc(N2CCN(C(=O)N3CCCC3)CC2)cc1C	5% (active)
COc1cc2c(=O)nc3n(c2cc1OC)C(c1ccccc1)N=C(N)N3 (stereo not drawn)	-8%
Cc1c(C)n(CCN(C)C)c2ccc(C(=O)OCCN(C)C)cc12	-7%
O=C(N=Nc1c(O)[nH]c2ccc([N+](=O)[O-])cc12)c1cc(-c2ccccc2Cl)nc2ccccc12	97% (active)
CC(=O)c1c(C)[nH]c(-c2ccccc2)nc1=S	-4%
O=C1c2ccccc2C(=O)N1Cc1ccco1	-8%
CCC(C)NC(=O)c1c(-c2cc(Cl)c(OC)c(Cl)c2)noc1C (stereo not drawn)	-16%
CCCN1Cc2cccc(C(=O)NCc3cccs3)c2C1=O	-21%
Cn1c(O)c(N=Nc2nc(-c3ccccc3)cs2)c2ccccc21	65% (active)
Cc1ccc(-n2ncc3c(SCC(=O)NNC(=O)c4ccco4)ncnc32)cc1	-4%
Cc1nn(CCC#N)c2nc(-c3ccccc3)cc(C(F)(F)F)c12	-11%

Structure (SMILES)	activity increase over dofetilide control, less the hit threshold
COc1ccc(/C=C2/S/C(=N/N=C3\CC4CCC3(C)C4(C)C)NC2=O)cc1 (stereo not drawn)	20% (active)
CN(C)CCOC(=O)C1(c2ccccc2)CCCC1	-3%
COc1ccccc1C(=O)NNC(=O)C(=O)NC1CCCCC1	49% (active)
Cc1cccc(C(=O)NC(=S)N2CCc3ccccc3C2)c1	32% (active)
COC(=O)c1c(N2C(=O)CC(Sc3ncccc3C(=O)O)C2=O)sc(C)c1C (stereo not drawn)	-14%
Nc1nonc1-n1nnc(C(=O)N/N=C/c2cccc(Cl)c2Cl)c1CN1CCCC1	5% (active)
O=[N+]([O-])c1cc(Cl)cc(/C=N/NC(=S)Nc2ccc(S(=O)(=O)N3CCOCC3)cc2)c1O	-3%
CCCc1nnc(NC(=O)CN2CCOCC2)s1	-19%
COc1ccc(-n2cnc3ccccc3c2=O)c([N+](=O)[O-])c1	-9%
COC(=O)c1sccc1NS(=O)(=O)c1ccc(F)cc1F	2% (active)
O=[N+]([O-])c1cc(S(=O)(=O)/N=C(/c2ccccc2)N2CCOCC2)ccc1Cl	-16%
CC1=[N+]([O-])C(C)(C)C(c2ccc(Br)cc2)=[N+]1[O-]	-3%
CC1CC(OCC(O)C[N+]2(C)CCOCC2)CC(C)(C)C1 (stereo not drawn)	-13%
O=C(O)CCCCCNc1nc(=S)[nH]c2ccccc12	-7%
Nc1cccc2c1C(=O)N(CC(=O)NC13CC4CC(CC(C4)C1)C3)C2=O	-9%
C=CCc1cc(Cl)ccc1OCCOCCN(C)C	-19%
CNC(=O)c1ccc(NC(=O)CN2c3cccc4cccc(c34)S2(=O)=O)cc1	61% (active)
O=C(N/N=C/C(Cl)=C/c1ccc([N+](=O)[O-])cc1)C(=O)Nc1ccc(C(=O)O)cc1	-13%
CCN(CC)C(=S)NC(=O)c1ccc(F)cc1	-9%
CCOc1ccc2nc(N3C(=O)/C(=C/c4ccccc4)NC3=S)sc2c1	71% (active)
Cc1ccc(C(=O)NC(=S)Nc2ccccc2C(F)(F)F)cc1	-6%
CCC1CCCCN1C(=S)NC(=O)c1cccs1 (stereo not drawn)	4% (active)
